# High-throughput results deposited in PubChem BioAssay by several laboratories.
# Sampled rows, rich in hits. Any-hit rate of the full collection: about 2.2%.
# aSyn 5UTR inh = MLPCN primary screen, SNCA 5' untranslated region. alpha-synuclein 5'UTR reporter, inhibitor activity. inhibition, % (tested at 7.5 µM). 300,000 compounds, 0.82% hits; in the data active means inhibition above about 60%;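 further: H4 neuroglioblastoma cells stably carrying SNCA 5'UTR luciferase fusion; 0% = DMSO wells and 100% = positive control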
# APP 5UTR inh = inhibitors of APP translation via 5'UTR reporter, primary screen, APP 5'UTR luciferase, SH-SY5Y cells | SH-SY5Y APP 5'UTR-luciferase reporter, luminescence | inhibition, % at 2 µM | 190,000 compounds, 0.82% hits;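 active means inhibition above a set limit, derived from the sample mean plus 3 SD, cut at about 45% in these data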
# IEC-6 cytotox = cytotoxicity in IEC-6 intestinal epithelial cells, primary screen, cytotoxicity control for KLF5 inhibitor project, cell-based, luminescence | IEC-6 cytotoxicity, luminescence viability | inhibition, % at 5 µM | 290,000 compounds, 0.78% hits | AID 1825, 2009; in the data active means inhibition above about 22%;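 further: 0% = plate median of test compound wells and 100% = cytotoxic reference compound wells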
# KLF5 inhibitor = KLF5 expression inhibitors, primary screen, DLD-1 cells, luminescence; DLD-1 KLF5 promoter-luciferase reporter; inhibition, % at 5 µM; 290,000 compounds, 0.23% hits; AID 1700, 2009;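 active means inhibition above a per-plate limit of that plate's mean compound inhibition plus 3 SD, cut at about 60% in these data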;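 further: 0% = DMSO wells and 100% = LY294002 at 200 µM; higher means less KLF5 promoter-driven luciferase light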
# BaF3 parental = parental Ba/F3 cell viability inhibition, counter-screen for JAK2V617F inhibitor project, murine pro-B, CellTiter-Glo luminescence; CellTiter-Glo ATP luminescence; inhibition, % at 5.6 µM; 220,000 compounds, 1.1% hits; AID 1486, 2009;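 active means inhibition above a per-campaign cutoff, the mean inhibition of all tested compounds plus 3 SD, cut at about 27% in these data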;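 further: 0% = DMSO wells and 100% = JAK Inhibitor I control wells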
# Ba/F3 V617F tox = reduced viability of JAK2V617F-dependent Ba/F3 cells, primary screen, JAK2V617F inhibitor project, cell-based, Ba/F3 EpoR-JAK2V617F, luminescence; ATP luminescence; inhibition, % at 5.6 µM; AID 1446, 2008; 220,000 compounds, 1.1% hits;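 active means inhibition above the campaign mean plus 3 SD over all tested compounds, cut at about 24% in these data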;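 further: cytokine-independent growth of Ba/F3 cells driven by EpoR plus mutant JAK2; 0% = DMSO-treated cells and 100% = JAK inhibitor I control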
# BaF3 tox 2 = parental Ba/F3 cell viability inhibition, counter-screen for JAK2V617F inhibitor project, murine pro-B, CellTiter-Glo luminescence; shares compounds with Ba/F3 V617F tox; 580 compounds, 31% hits; inhibition, % at 5.6 µM; cells kept alive by added IL-3;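 active means cell growth inhibition above the hit limit set in the earlier mutant JAK2 cell screen, cut at about 27% in these data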;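 further: plate controls were DMSO-treated cells for no effect and JAK Inhibitor I control wells for full effect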
# JAK2V617F conf = viability loss in Ba/F3 EpoR-JAK2V617F cells, confirmation, JAK2V617F inhibitor project, cell-based, luminescence, triplicate | shares compounds with Ba/F3 V617F tox | AID 1521, 2009 | inhibition, % at 5.6 µM | 580 compounds, 66% hits | CellTiter-Glo luminescence;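 active means mean inhibition above the hit cutoff derived in the earlier primary screen, cut at about 25% in these data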;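 further: 0% = DMSO-treated cells and 100% = JAK inhibitor I control wells; higher means lower luminescence from reduced cell ATP and viability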
# * marks the source's active call; other numbers are inactive results; . = no result shown.
SMILES,aSyn 5UTR inh,APP 5UTR inh,IEC-6 cytotox,KLF5 inhibitor,BaF3 parental,Ba/F3 V617F tox,BaF3 tox 2,JAK2V617F conf
COc1ccc(C(Nc2cc(C)ccn2)c2ccc3ccc(C)nc3c2O)cc1 (stereo not drawn),4.1,.,4.2,-13.8,2.6,-3.4,.,.
CN(C)c1nc(N2CCN(c3ccc(F)cc3)CC2)c(C#N)c(=O)o1,33.6,4.4,-0.3,-1.8,13.3,27.9*,-2.5,-7.9
Cc1ccc(Cl)cc1N1CCN(CC(O)COCc2ccco2)CC1 (stereo not drawn),-15.3,-28.2,5.7,-14.3,10.0,98.5*,-6.0,0.1
CCCCc1ccc(NC(=S)NCCc2ccc(S(N)(=O)=O)cc2)cc1,7.3,15.8,3.3,-2.1,3.9,-1.8,.,.
Nc1c(Cl)cnn(-c2ccccc2)c1=O,12.9,.,.,.,.,.,.,.
CN(CCc1ccccn1)C(=O)c1cccnc1Oc1ccccc1,21.3,.,-4.6,-2.8,-1.5,-3.5,.,.
O=C(c1ccc([N+](=O)[O-])o1)N1CCc2ccccc2C1,-103.3,.,-1.2,-25.7,-1.1,-0.9,.,.
Cc1cc(C)c(C#N)c(SCC(=O)C2CC2)n1,-57.8,.,-3.8,-7.2,-0.9,-2.9,.,.
Cc1cccc(OCC(=O)N2CCN(C(=O)c3ccco3)CC2)c1,-16.2,0.2,2.2,-13.3,9.2,5.8,.,.
Cc1sc2ncnc(NCc3cccs3)c2c1C,19.0,-11.1,11.5,-10.3,21.2,33.6*,42.6*,64.2*
Cc1cccc(N2CCN(Cc3cn(C)nc3-c3ccccc3F)CC2)n1,-7.8,74.0*,53.5*,24.4,17.9,24.2*,75.8*,96.5*
Cc1ccc(S(=O)(=O)N2CCCC2C(=O)NCc2ccc3c(c2)OCO3)cc1 (stereo not drawn),4.8,-7.7,0.3,9.5,0.4,-1.7,.,.
COc1ccc(NC(=O)n2ncc3c(C)cccc32)cc1OC,-164.7,.,0.2,-117.4,.,.,.,.
Nc1nc(=S)c2ncn(C3OC(CO)C(O)C3O)c2[nH]1 (stereo not drawn),18.3,.,10.3,-26.8,25.0,45.0*,7.0,29.6*
CCn1ncc(NC(=S)NCCc2ccc(OC)c(OC)c2)c1C(N)=O,.,-1.7,-9.3,6.9,9.8,0.9,.,.
Oc1ccc(-c2csc(-c3ccccc3)n2)cc1O,-224.5,-52.9,5.5,-141.4,23.1,57.4*,26.7*,93.5*
O=C1C2CCCN2C(c2ccc(F)cc2)N1c1ccc(Cl)cc1 (stereo not drawn),25.0,-13.6,3.7,-37.1,18.0,42.2*,2.9,18.2
CCOC(=O)c1ccc(NC(=O)Nc2ccc(Cl)cn2)cc1,-34.0,-9.6,-1.6,16.4,1.4,-1.5,.,.
Oc1ccc(-c2csc(Nc3ncccn3)n2)cc1O,-177.8,30.6,2.2,-162.3,8.2,37.0*,28.0*,91.1*
COC(=O)CCC(=O)Nc1sc(C)c(C)c1C(N)=O,-1.3,9.0,-5.9,0.9,-5.3,-3.7,.,.
COc1cccc(/C=N/NC(=O)c2[nH]c(C)c(C(=O)N/N=C/c3cccc(OC)c3O)c2C)c1O,49.3,11.0,-7.4,21.0,5.2,41.5*,11.7,70.2*
CN1C(=O)C(C)(C)c2cc(S(=O)(=O)N3CCN(c4cccc(Cl)c4)CC3)ccc21,0.7,.,-6.8,6.0,.,.,.,.
CCC(C(=O)OC)(C(=O)OC)c1ccc([N+](=O)[O-])cc1,-13.7,-1.3,2.9,-14.6,-1.0,2.3,.,.
COc1cccc(NC(=O)C2CCCN(S(=O)(=O)c3cccc4cccnc34)C2)c1 (stereo not drawn),14.0,-19.6,-8.0,-12.7,2.7,0.0,.,.
COc1cc(Cl)ccc1NC(=S)N(CCN1CCOCC1)C1CCN(C(C)=O)CC1,-6.2,6.3,5.4,-34.6,3.6,3.4,.,.
SMILES,aSyn 5UTR inh,APP 5UTR inh,IEC-6 cytotox,KLF5 inhibitor,BaF3 parental,Ba/F3 V617F tox,BaF3 tox 2,JAK2V617F conf
Cc1ccc(NC(=O)CSc2nnc(-c3ccco3)c(-c3ccco3)n2)cc1,22.0,31.3,-20.2,-5.8,0.6,0.8,.,.
CCN(CC)CCCNC(=O)c1cc(-c2ccc(Cl)cc2)on1,-8.1,-12.0,-1.0,-4.5,1.4,24.0*,-0.3,-1.2
CCC(C)NC(=O)C1CCCN1S(=O)(=O)c1ccc(Cl)cc1 (stereo not drawn),-11.3,-6.0,3.9,17.9,0.7,-1.5,.,.
CC(Oc1ccc(Cl)cc1Cl)c1nc(-c2ccc(NC(=O)c3ccncc3)cc2)no1 (stereo not drawn),-5.7,-7.6,1.3,-13.7,9.2,0.5,.,.
NC(N)=NN=C1CCCCCCCCCCC1,25.8,.,-6.0,13.1,21.5,48.9*,29.0*,67.6*
Cc1cc(O)c(-c2cc(C(=O)Nc3ccc(S(=O)(=O)N4CCOCC4)cc3)[nH]n2)cc1C,13.8,-10.3,2.0,-12.9,2.7,-2.3,.,.
O=C1C=CC(=O)N1CCNc1ncc(C(F)(F)F)cc1Cl,10.2,73.8*,17.1,-3.0,-0.9,47.8*,-1.4,82.3*
Cc1ccc(C)c(S(=O)(=O)N2CCN(C(=O)CCCc3c[nH]c4ccccc34)CC2)c1,14.1,.,.,.,.,.,.,.
Cc1ccc(C(=O)n2c(N)nc3ccccc32)cc1,81.1*,-34.8,8.6,51.2,20.9,50.7*,6.1,-1.5
COC(=O)c1ccc(NC(=O)C(C)Oc2ccccc2)cc1 (stereo not drawn),10.4,-15.8,-3.1,-15.3,3.9,25.9*,-6.8,-16.8
COc1ccccc1CNC(=O)COC(=O)CCC(=O)c1cccs1,19.5,-1.9,-2.8,-29.3,8.1,1.8,.,.
CCN(CC)C(=O)C1=C(C)NC(=O)NC1c1c(F)cccc1Cl (stereo not drawn),16.8,6.2,-4.3,-20.9,-0.4,28.5*,-6.0,1.1
O=C(OCn1ncc(Cl)c(Cl)c1=O)c1ccc(F)cc1,-21.6,96.7*,13.5,-19.1,1.8,32.2*,9.5,97.3*
Oc1ccccc1/C=N/Nc1nc2ccccc2o1,31.3,.,9.9,23.0,5.8,43.9*,64.9*,74.5*
O=C(OCn1ncc(Cl)c(Cl)c1=O)c1ccccc1Cl,50.0,86.8*,89.0*,-10.2,-6.7,25.7*,5.9,97.8*
O=S(=O)(N1CCOCC1)n1c(Cc2ccccc2)nc2ccccc21,-16.0,19.0,-1.5,-30.6,0.5,-4.5,.,.
CCCn1c(SCC(=O)NC2CCCc3ccccc32)n[nH]c1=O (stereo not drawn),-2.9,-1.8,0.9,-7.0,7.7,57.2*,-2.5,-3.1
NC(=O)c1cnn2c(-c3ccc(Cl)cc3Cl)ccnc12,1.8,.,8.4,-4.4,.,.,.,.
COc1ccc(C)cc1NC(=O)C1CCN(C(=O)Cc2ccccc2)CC1,-15.5,2.1,2.5,0.7,7.6,41.5*,0.2,3.8
CN(C)c1ccc(C(=O)N/N=C/c2ccccn2)cc1,-84.7,.,1.4,-104.3,.,.,.,.
